Hits are enriched below; roughly 8.1% of the tested compounds scored in any of these assays.
Epigenetic derep: derepresses silenced GFP reporter in murine cells. murine LDR cells, GFP reporter derepression, 30 h. Potency, µM (doses to about 53.9 µM), for the others: at the top dose GFP activation, actives largely listed as activators. 0.2% of 280,000 active; further: % of control where 0% means no effect; nearly all actives have a fitted effect of over 60% in size
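Murine LDR cells bearing a silenced CMV-driven GFP reporter were exposed to compound for 30 h at 37 C. After PBS washes, GFP-positive cells (20-120 um objects) counted by laser-scanning microplate cytometry.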
RORg inh: ROR gamma (mouse) transcription inhibition. 5.4% of 310,000 active. Potency, µM (titrated, usually from 53.6 µM), for inactives: at the top dose activity change, negative = inhibition, actives largely listed as inhibitors. P51450. Drosophila S2 Gal4-RORgamma UAS-luciferase reporter, 20 h; further: on the % scale 0 is the no-effect control and ±100 the full control effect; nearly all actives have a fitted effect of over 60% in size
Target sequence (P51450 whole entry, looked up, the tested form may be a part): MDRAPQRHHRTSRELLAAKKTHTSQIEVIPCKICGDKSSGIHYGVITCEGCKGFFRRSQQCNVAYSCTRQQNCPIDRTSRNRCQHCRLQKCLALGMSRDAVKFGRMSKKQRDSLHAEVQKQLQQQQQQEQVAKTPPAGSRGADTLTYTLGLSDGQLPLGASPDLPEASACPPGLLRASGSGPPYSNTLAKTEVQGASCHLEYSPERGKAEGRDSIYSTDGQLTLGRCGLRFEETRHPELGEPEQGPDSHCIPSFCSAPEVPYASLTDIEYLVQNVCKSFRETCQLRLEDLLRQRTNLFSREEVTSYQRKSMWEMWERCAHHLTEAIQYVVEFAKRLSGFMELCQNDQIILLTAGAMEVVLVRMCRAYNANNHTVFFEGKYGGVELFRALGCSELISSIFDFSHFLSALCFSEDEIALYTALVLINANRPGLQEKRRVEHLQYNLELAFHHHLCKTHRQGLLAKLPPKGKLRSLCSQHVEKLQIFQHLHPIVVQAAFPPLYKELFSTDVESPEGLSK
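In this cell-based reporter format, copper sulfate (700 uM final) drives Gal4–ROR gamma fusion expression from a metallothionein promoter in Drosophila Schneider cells; compounds preincubated 1 hr, reporter read after 20 hr at ambient temperature.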
ClpP mod: qHTS Assay for Activators of ClpP. purified B. subtilis ClpP, FRET peptide cleavage, 20 min. Potency, µM (series often up to 57.5 µM), inactives show top-dose activity change, negative = active. 1.9% of 340,000 active. AID 651965, 2013; active means well fitted falling curve with a large enough effect; inconclusive means small, poorly fitted or top-dose-only effect; inactive means no such curve, though single readings can be large or run the other way; further: the source files actives as falling curves though it sought activators and does not explain the sign; nearly all actives have a fitted effect of over 65% in size
Target sequence (P80244 whole entry, looked up): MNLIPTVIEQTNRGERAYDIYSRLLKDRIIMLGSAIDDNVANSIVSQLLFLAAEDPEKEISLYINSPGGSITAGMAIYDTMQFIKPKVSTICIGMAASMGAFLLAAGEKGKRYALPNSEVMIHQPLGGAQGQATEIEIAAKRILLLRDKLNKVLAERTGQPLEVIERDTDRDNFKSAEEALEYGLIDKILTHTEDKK
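Purified B. subtilis ClpP, 10 microg/mL final in Tris/HCl pH8 with KCl, BSA, glycerol and Tween-20, cleaved an Abz/nitrotyrosine-quenched decapeptide. Fluorescence (ex 320, em 430) was read at 0 and 20 min at room temperature. Delta was normalized to 5.8 microM ADEP and DMSO/no-enzyme controls.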
Sfp inh: Sfp phosphopantetheinyl transferase inhibition. AID 1490. Q9F4F7. Potency, µM, for the others: largest response in the series, negative = inhibition, hits mostly inhibitors. 3.5% of 310,000 active. Biochemical Sfp PPTase activity, qHTS;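 further: the enzyme is Sfp with the accession as filed and its product quenches rhodamine fluorescence; 0% = enzyme reaction without inhibitor and -100% = no enzyme wells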
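Compounds were incubated with enzyme (final 15 nM) for 15 min at room temperature before substrate addition started the reaction. Fluorescence at 525 nm excitation, 598 nm emission was recorded immediately and after 30 minutes.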
VP16 counter: Gal4-VP16 reporter inhibition counter-screen | Drosophila S2 Gal4-VP16 UAS-luciferase, luminescence, 20 h | Potency, µM (titrated, usually from 53.6 µM), inactives show top-dose activity, negative = inhibition, actives largely listed as inhibitors | 3.5% of 310,000 active | AID 2546;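 further: Gal4-VP16 expression switched on by copper sulfate through the metallothionein promoter; on the % scale 0 is the no-effect control and ±100 the full control effect; nearly all actives have a fitted effect of over 50% in size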
PINK1 modulator: PINK1 expression modulation; PINK1 immunofluorescence, high-content cytometry, 24 h; Potency, µM (highest dose often 76.6 µM), without a hit: at the top dose activation (PINK1 increase), usual class: activators; 0.2% of 410,000 active; AID 624263; active means well fitted activation curve with a large enough effect; inconclusive means small, poorly fitted or top-dose-only effect; cell line not stated here; further: % of control where 0% means no effect; nearly all actives have a fitted effect of over 65% in size
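Stable cell line treated 24 h with compounds at 5 concentrations (CCCP controls), then fixed and immunostained for PINK1 plus nuclear and cell stains; PINK1 immunofluorescence quantified by laser-scanning microplate cytometry.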
* marks the source's active call; other numbers are inactive results; ? = inconclusive; / = no result given; ! = a repeat was not active; [ ] = another dose, or the depositor's remark. Unless noted, the call rests on the fitted dose curve; in most records, active means well fitted curve in the direction sought with a large enough effect; inconclusive means small, poorly fitted or top-dose-only effect, or another doubt; inactive means no such curve, though single readings can be large; an effect the other way counts as inactive or inconclusive. Potency means the concentration at half of the fitted maximal effect.

SMILES	Epigenetic derep	RORg inh	ClpP mod	Sfp inh	VP16 counter	PINK1 modulator
COc1cc(OC)c(OC)cc1/C=C1/Cc2ccccc2C1=O	/	-1.1%	0.3%	11.3%	-13.5%	1.1%
Cc1nn2c(N)csc2nc1=O	-1.0%	-15.8%	/	50.1µM*	-1.9%	/
O=C1c2ccccc2-c2nnc(-c3ccc(F)cc3)cc21	0.0%	2.9%	/	22.5%	-6.5%	2.9%
Cc1ccc2nc(-c3ccccc3O)c(Nc3ccc4c(c3)OCCO4)n2c1	0.3%	17.8µM*	?	24.9%	-22.9%	1.8%
NC(=O)N/N=C/c1cn(-c2ccccc2)nc1-c1cccnc1	-1.3%	-3.4%	-7.6%	-8.5%	3.5%	3.7%
CC(C)(C)OC(=O)C1=NOC2(C=CC(=O)C=C2)C1	-0.1%	?	/	4.8%	12.6µM*!	/
COc1ccc(Cn2c(C(=O)O)c(CNCC(C)c3ccccc3)c3ccc(OC)cc32)cc1 (stereo not drawn)	-1.0%	/	-19.3%	/	/	-0.3%
CC(=O)[C@@H]1[C@@H](C(=O)c2ccc(C)cc2)[C@]2(C(=O)Nc3ccccc32)[C@H]2C=Cc3cc(F)ccc3N12	-3.2%	?	-3.4%	3.98µM*	?	-1.2%
COc1ccc(Cc2nn3c(Cn4nnc5ccccc54)nnc3s2)cc1	-11.0%	?	-0.6%	15.8µM*	-10.8%	-1.2%
c1ccc(-c2cc3nc(NCC4CC4)nc(NCC4CCCCC4)c3s2)cc1	/	/	20µM*	/	/	-0.2%
Cc1noc2ncnc(N3CCN(c4ccccc4F)CC3)c12	-1.3%	/	0.7%	/	/	-5.7%
COc1cc2c(cc1NC(=O)C(C)N1CCN(S(=O)(=O)c3ccccc3[N+](=O)[O-])CC1)oc1ccccc12 (stereo not drawn)	-2.0%	?	-5.7%	-4.5%	-14.5%	-1.4%[38.3 µM]
CC(c1nc2ccccc2[nH]1)n1c(=O)c(-c2cccnc2)nc2ccccc21 (stereo not drawn)	/	/	-23.1%	/	/	/
O=C1C(=O)c2ccccc2C(O)=C1c1ccccc1F	-2.2%	-18.6%	0.7%	16.8%	1.26µM*	-2.6%
CC(C)(C)NC(=S)NNC(=O)c1ccccc1Cl	-1.0%	0.447µM*	-9.7%	-27.7%	1.41µM*	0.3%
COc1ccccc1NC(=O)c1sc2nc(C)c(C(=O)Nc3ccc(C)cc3C)c(-c3ccco3)c2c1N	8.91µM*	/	5.1%	/	/	4.4%
CCc1cc2c(nc1CC)CCN(CC/C(C)=N/O[C@@H](C)c1cn([C@@H]3COC[C@@H]3O)nn1)C2	0.0%[10.1 µM]	0.3%[10 µM]	/	?	-2.6%[10 µM]	/
CCC1CN(CC(=O)NCc2ccc3c(c2)OCO3)Cc2ccc(Cl)cc2O1 (stereo not drawn)	/	/	/	/	/	1.2%
COc1ccc2nc(N/C(N)=N/C(=S)Nc3ccccc3)nc(C)c2c1	1.3%	0.794µM*	/	18.4%	4.47µM*	0.4%
Cc1ccc2nc(-c3ccccn3)c(NC3CCCC3)n2c1	0.0%	3.9%	/	4.6%	-2.1%	10.8%
COc1cccc(CNc2nc3nc(C)cc(C)n3n2)c1	0.0%	-2.0%	20µM*	21.9%	12.0%	-2.8%
Cc1nc([N+](=O)[O-])c(Br)n1CC(=O)c1ccc(Br)cc1	-0.2%	11.2µM*	-3.9%	3.4%	?	-1.3%
O=C(NC(=S)NC1CCSC1=O)c1cccs1 (stereo not drawn)	0.0%	-30.4%	-5.1%	-3.7%	?	2.8%
COc1cccc(-c2ccnc(-n3ncc(C(=O)NCc4cccnc4)c3C3CC3)n2)c1	/	/	/	/	/	0.4%
CCc1ccc(NC(=O)Nc2cc(C(=O)O)ccc2N2CC3CC(C2)c2cccc(=O)n2C3)cc1 (stereo not drawn)	/	-3.1%	-0.4%	11.4%	-12.4%	2.9%
SMILES	Epigenetic derep	RORg inh	ClpP mod	Sfp inh	VP16 counter	PINK1 modulator
COc1ccc(C(=O)NCc2nnc(SC)n2-c2ccccc2C)c(OC)c1OC	/	/	/	/	/	-0.2%
CCOC(=O)c1c(N)sc(N)c1C(=O)OCC	0.0%	42.0%	1.6%	?	3.7%	4.8%
COc1ccc(/C=N/Nc2cc(C)nc(NS(=O)(=O)c3ccc(C)cc3)n2)cc1	0.0%	-29.2%	/	8.7%	-6.7%	-2.2%
O=C(Cc1csc(Nc2nc(=S)[nH]c3ccccc23)n1)NCCCN1CCN(c2ccccc2F)CC1	?	2µM*	/	-4.6%	10µM*	-0.2%
COc1cccc(NC(=S)N(CCCN2CCOCC2)Cc2cn(C)c3ccccc23)c1	-3.2%	17.8µM*	0.1%	-3.5%	?	-1.8%
Cc1cccn2cc(-c3ccc(F)cc3)nc12	?	?	17.8µM*	0.8%	?	-1.3%
Cc1nc2sc(C(c3ccco3)N3CCN(c4ccccc4F)CC3)c(O)n2n1 (stereo not drawn)	-0.7%	5.1%	0.4%	-9.1%	-3.3%	-3.5%[38.3 µM]
CCCCNc1nc(-c2ccccc2)cc(C(F)(F)F)c1C(N)=O	0.0%	?	-12.4%	9.3%	?	/
CCc1ccccc1NNC(=O)c1sccc1Cl	/	/	-0.1%	/	/	0.5%
CCOC(=O)C(=Cc1ccc(-n2ccnc2)cc1)C(=O)OCC	-1.4%	?	/	-29.4%	?	-3.5%
Cc1c(Cl)cccc1NC(=S)N(CCCN1CCOCC1)Cc1cccs1	-0.9%	10µM*	0.9%	-8.0%	?	-0.7%
COc1cc(=O)n2c(c1C(=O)N(C)Cc1ccsc1)CCN(Cc1c(C)nn(C)c1Cl)CC2	/	/	/	/	/	0.6%
Cc1ccc(C(=O)n2nc(C)c(S(=O)(=O)N3CCOCC3)c2C)cc1C	0.0%	/	-1.0%	/	/	1.5%
CCOC(=O)c1c(NC(=O)CSc2nnc(-c3cccnc3)o2)sc(C(C)=O)c1C	0.0%	10µM*	0.6%	2.1%	?	-1.7%
CC(C)COC(=O)NCC12C=CC(O1)C1C(=O)N(c3ccc(Cl)cc3)C(=O)C12 (stereo not drawn)	0.9%	3.98µM*	-1.7%	12.6µM*	20µM*	11.7%
COc1ccc(/C=C/c2ccc3cccc(O)c3n2)cc1Br	/	2µM*	-0.9%	18.0%	3.16µM*	11.8%
Cc1nn(-c2ccccn2)c(N)c1N=O	0.5%	11.2µM*	/	4.5%	?	0.2%
CCn1c2ccc(C)cc2c2nnc(SCCN3CCOCC3)nc21	0.0%	-27.3%	-2.3%	-4.9%	-5.1%	-0.3%
COCCC1CCCCN1Cc1nc(N2CCCC2)c2cc(OC)c(OC)cc2n1 (stereo not drawn)	/	/	/	/	/	2.4%
Nc1ccc2nc3c(=O)n(CCc4ccccc4)c(=O)[nH]c3nc2c1	6.2%	?	/	-18.1%	9.4%	0.7%
N=c1c(C(=O)NCc2ccccc2)cc2c(=O)n3ccccc3nc2n1Cc1ccco1	-2.4%	?	-16.6%	-15.8%	?	2.1%
